Measurements: PubChem BioAssay (Tox21)
Inconclusive results are not listed. The source made the active and inactive calls. Unless noted, the call rests on the fitted dose curve; in most records, active means well fitted curve in the direction sought with a large enough effect in the repeat runs; inconclusive means weak or mixed curves; inactive means no such curve, though single readings can be large; an effect the other way counts as inactive or inconclusive.

Key:
[1] = target: Estrogen receptor (Homo sapiens) (UniProt P03372); test: qHTS assay to identify small molecule antagonists of the estrogen receptor alpha (ER-alpha) signaling pathway using the BG1 cell line in the presence of 0.1 nM 17-beta-estradiol (AID 1259244); further: nearly all actives have a fitted effect of over 50% in size
Estrogen receptor (Homo sapiens), sequence (P03372 whole entry, looked up): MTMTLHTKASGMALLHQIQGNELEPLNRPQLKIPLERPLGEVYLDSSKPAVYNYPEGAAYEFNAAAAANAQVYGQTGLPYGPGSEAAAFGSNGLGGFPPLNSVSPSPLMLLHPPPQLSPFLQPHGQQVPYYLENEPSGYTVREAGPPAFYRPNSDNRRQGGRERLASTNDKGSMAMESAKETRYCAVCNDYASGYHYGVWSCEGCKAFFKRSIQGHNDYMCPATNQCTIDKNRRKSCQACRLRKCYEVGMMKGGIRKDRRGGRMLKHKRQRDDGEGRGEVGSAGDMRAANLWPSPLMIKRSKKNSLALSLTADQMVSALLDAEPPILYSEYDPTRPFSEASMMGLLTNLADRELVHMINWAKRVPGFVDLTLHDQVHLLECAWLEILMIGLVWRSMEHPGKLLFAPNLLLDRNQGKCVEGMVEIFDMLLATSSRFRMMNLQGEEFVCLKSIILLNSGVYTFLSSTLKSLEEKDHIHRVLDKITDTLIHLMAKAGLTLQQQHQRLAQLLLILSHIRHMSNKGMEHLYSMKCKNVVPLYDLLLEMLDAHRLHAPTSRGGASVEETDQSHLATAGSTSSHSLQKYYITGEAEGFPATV
Outline: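 Seeding of stripped-serum-adapted VM7Luc4E2 cells, 24 h attachment, compound transfer, then 0.1 nM final 17beta-estradiol; after 22 h incubation, ONE-Glo reagent and luminescence reading.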

[2] = qHTS assay to identify small molecule HDAC inhibitors (AID 1259364);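 further: wild-type HCT-116 cells with endogenous class I/II HDAC activity; top concentration of the series differs between compounds; nearly all actives have a fitted effect of over 45% in size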
Outline: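 After a 2 hr compound incubation (37C, 5% CO2), HCT-116 cells seeded at 1,500/well the day before received HDAC-Glo reagent; signal read as luminescence after 30 min at room temperature.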

[3] = qHTS assay to identify small molecule HDAC inhibitors - cell viability counter screen (AID 1259365); further: series mostly up to about 92 µM; nearly all actives have a fitted effect of over 50% in size
Outline: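 Wild-type HCT-116 cells were seeded at 1,500 per well, incubated overnight at 37 C, then exposed to compounds in DMSO for 2hr. Viability was read by CellTiter-Glo luminescence after 30min at room temperature.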

[4] = qHTS assay to identify small molecule agonists of the sonic hedgehog signaling (Shh) pathway - cell viability counter screen (AID 1259366); further: nearly all actives have a fitted effect of over 50% in size
Outline: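 NIH/3T3-derived 3T3 Gli1-Luc cells (stable Gli1-responsive firefly luciferase reporter) were seeded, rested 4 hr at 37 C/5% CO2, then exposed to compounds in DMSO for 24 hr; viability was read by CellTiter-Fluor fluorescence in the same wells.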

[5] = qHTS assay to identify small molecule antagonists of the sonic hedgehog signaling (Shh) pathway - cell viability counter screen (AID 1259367); further: nearly all actives have a fitted effect of over 55% in size
Outline: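 Fluorescence read-out (CellTiter-Fluor, 1 hr at 37C) taken after 23 hr compound treatment of 3T3 Gli1-Luc cells stimulated with conditioned medium. Cells were seeded at 2,000 per well and pre-incubated 4 hr.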

[6] = qHTS assay to identify small molecule agonists of the sonic hedgehog signaling (Shh) pathway (AID 1259368; calls by dose curve; further: series mostly up to about 92 µM; nearly all actives have a fitted effect of over 15% in size)
Outline: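 Stable NIH/3T3 Gli1-Luc reporter clone; 24 hr cpd exposure after a 4 hr settling period; luminescence endpoint.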

[7] = qHTS assay to identify small molecule antagonists of the sonic hedgehog signaling (Shh) pathway (AID 1259369; calls by dose curve; further: nearly all actives have a fitted effect of over 45% in size)
Outline: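 Gli1 transcriptional reporter (firefly Luc) in NIH/3T3 background, conditioned-medium activated. 24hr exposure, luminescence endpoint.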

[8] = qHTS assay to identify small molecule agonists of the androgen receptor (AR) signaling pathway in the presence of an antagonist - cell viability counter screen (AID 1259379);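 further: MDA-kb2 human breast cancer cells carrying an MMTV luciferase reporter; series mostly up to about 92 µM; nearly all actives have a fitted effect of over 25% in size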
Outline: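 Counter screen for cell viability run in parallel with the AR agonist-mode luciferase assay. MDA-kb2 cells were co-treated with nilutamide (3.0uM final) and compounds, then incubated 16 hr at 37C, and CellTiter-Fluor fluorescence was measured.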

[9] = qHTS assay to identify small molecule agonists of the estrogen receptor beta (ER-beta) signaling pathway - cell viability counter screen (AID 1259380); further: nearly all actives have a fitted effect of over 30% in size
Outline: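 In this qHTS counter screen, HEK293T cells carrying an ER-beta/UAS beta-lactamase reporter, grown in 2% charcoal-stripped FBS, received compound for 16 hr; ATP-based CellTiter-Glo luminescence was then read after 30 min at room temperature.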

[10] = qHTS assay to identify small molecule antagonists of the estrogen receptor beta (ER-beta) signaling pathway - cell viability counter screen (AID 1259382); further: series mostly up to about 92 µM; nearly all actives have a fitted effect of over 55% in size
Outline: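 HEK293T ER-beta-UAS-bla, 2% charcoal-stripped FBS; compounds + 1nM E2 16 hr 37C; CellTiter-Glo luminescence, 30 min RT.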

[11] = target: Estrogen receptor (Homo sapiens) (UniProt P03372); test: qHTS assay to identify small molecule agonists of the estrogen receptor alpha (ER-alpha) signaling pathway in the presence of an antagonist (AID 1259383; calls by dose curve; further: top concentration of the series differs between compounds; nearly all actives have a fitted effect of over 15% in size)
Outline: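 ER-alpha agonism measured under antagonist challenge: 10.0nM ICI-182,780 (final) plus compound, 15 concentrations, 22hr, VM7Luc4E2 ERE-luciferase cells. Read by luminescence.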

[12] = qHTS assay to identify small molecule agonists or antagonists of the thyroid stimulating hormone receptor (TSHR) signaling pathway - wild type cell line counter screen (AID 1259384; calls by dose curve)
Outline: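 Wild-type Hek293 cells, 800/well, 18 h at 37C, then compound with Ro20-1724 for 30 min RT. cAMP by HTRF (cAMP-d2/anti-cAMP cryptate), 1 h RT, fluorescence read. 15 concentrations, triplicates.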

[13] = target: Thyrotropin receptor (Homo sapiens) (UniProt P16473); test: qHTS assay to identify small molecule antagonists of the thyroid stimulating hormone receptor (TSHR) signaling pathway (AID 1259385; calls by dose curve; further: nearly all actives have a fitted effect of over 20% in size)
Thyrotropin receptor (Homo sapiens), sequence (P16473 whole entry, looked up): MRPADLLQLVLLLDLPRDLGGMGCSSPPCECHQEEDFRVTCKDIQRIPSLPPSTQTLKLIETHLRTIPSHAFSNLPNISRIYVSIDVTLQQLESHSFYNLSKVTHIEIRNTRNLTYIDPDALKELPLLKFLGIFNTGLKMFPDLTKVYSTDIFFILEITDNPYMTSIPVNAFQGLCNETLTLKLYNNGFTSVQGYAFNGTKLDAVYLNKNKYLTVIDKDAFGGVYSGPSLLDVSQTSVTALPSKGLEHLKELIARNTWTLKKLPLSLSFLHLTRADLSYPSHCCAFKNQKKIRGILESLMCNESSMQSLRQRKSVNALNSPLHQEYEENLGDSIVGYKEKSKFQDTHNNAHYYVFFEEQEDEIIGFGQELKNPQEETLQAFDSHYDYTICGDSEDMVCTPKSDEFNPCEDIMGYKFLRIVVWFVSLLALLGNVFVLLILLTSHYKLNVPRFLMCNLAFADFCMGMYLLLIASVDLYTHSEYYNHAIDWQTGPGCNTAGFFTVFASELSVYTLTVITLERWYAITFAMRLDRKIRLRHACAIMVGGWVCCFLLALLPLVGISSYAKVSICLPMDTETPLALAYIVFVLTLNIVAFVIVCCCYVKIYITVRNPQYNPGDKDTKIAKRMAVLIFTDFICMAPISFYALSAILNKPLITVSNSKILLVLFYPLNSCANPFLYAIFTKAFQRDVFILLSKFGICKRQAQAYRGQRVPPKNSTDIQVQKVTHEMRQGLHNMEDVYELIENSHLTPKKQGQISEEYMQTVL
Outline: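 TSHR-HEK293 cells (800/well) plated 18 h, then compounds with Ro20-1724 and TSH at 1.5 ng/mL final, 30 min at room temperature. cAMP quantified by HTRF (cAMP-d2/anti-cAMP-cryptate, 1 h); 15 concentrations in triplicate.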

[14] = qHTS assay to identify small molecule antagonists of the androgen receptor (AR) signaling pathway using the MDA cell line in the presence of 0.5 nM R1881 - cell viability counter screen (AID 1259242); further: nearly all actives have a fitted effect of over 45% in size
Outline: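 Human breast carcinoma MDA-kb2 cells, cultured without CO2, receive compounds alongside 0.5 nM (final) R1881 agonist. After 16 hr at 37C, viability is taken as live-cell protease signal.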

[15] = qHTS assay to identify small molecule phospholipidosis (PLD) inducers (AID 1259344; active means well fitted curve in the direction sought with a large enough effect; an effect the other way counts as inactive or inconclusive)
Outline: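 Read-out is LipidTOX Red fluorescence (ex 595/em 615) imaged in HepG2 cells after 24 h compound exposure at 37 C, with Hoechst nuclear counterstain (ex 352/em 461) allowing per-cell normalisation.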

[16] = target: Estrogen receptor beta (Homo sapiens) (UniProt Q92731); test: qHTS assay to identify small molecule antagonists of the estrogen receptor beta (ER-beta) signaling pathway (AID 1259378; active means well fitted inhibition curve with a large enough effect in the signal ratio in the repeat runs, not every such curve was filed as active; the % refers to the signal ratio)
Estrogen receptor beta (Homo sapiens), sequence (Q92731 whole entry, looked up): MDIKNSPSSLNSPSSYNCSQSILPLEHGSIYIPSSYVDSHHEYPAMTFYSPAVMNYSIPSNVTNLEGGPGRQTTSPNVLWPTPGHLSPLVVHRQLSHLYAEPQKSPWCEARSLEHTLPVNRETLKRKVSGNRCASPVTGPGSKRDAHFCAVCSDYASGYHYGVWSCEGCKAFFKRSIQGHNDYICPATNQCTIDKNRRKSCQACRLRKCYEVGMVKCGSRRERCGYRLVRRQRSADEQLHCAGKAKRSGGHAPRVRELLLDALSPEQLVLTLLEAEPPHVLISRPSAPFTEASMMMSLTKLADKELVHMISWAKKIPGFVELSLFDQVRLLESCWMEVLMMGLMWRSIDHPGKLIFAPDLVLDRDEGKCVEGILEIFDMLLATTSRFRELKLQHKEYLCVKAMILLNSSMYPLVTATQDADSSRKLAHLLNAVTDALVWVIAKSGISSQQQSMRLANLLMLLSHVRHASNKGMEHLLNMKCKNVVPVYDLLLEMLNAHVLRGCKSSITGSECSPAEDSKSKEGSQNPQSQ
Outline: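 ER-beta-UAS-bla HEK293T cells in 2% charcoal-stripped FBS medium treated with compound plus 1nM final 17-beta-estradiol for 16 hr at 37C. Beta-lactamase reporter read by FRET substrate fluorescence after 2 hours at room temperature.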

Measured: Potency

CCNC(=O)NC(=O)/C(C#N)=N/OC
not listed: [14] | [15] | [16]
inactive: all other assays above

CC[N+]1(C)CCCC(OC(=O)C(O)(c2ccccc2)c2ccccc2)C1 (stereo not drawn)
not listed: [1] | [11] | [16]
inactive: all other assays above

O=C(O)C(O)C(O)C(=O)O (stereo not drawn)
not listed: [12] | [13] | [15] | [16]
inactive: all other assays above

CN(C)C(=O)Nc1cccc(OC(=O)NC(C)(C)C)c1
not listed: [15]
inactive: all other assays above
